This is part of a sample that, as a whole, favours compounds with a hit. Of some 83,000 tested, about 20% had one in any assay.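 Step 1: grow cells in 96-well plates. Step 2: add test compound at a single concentration. Step 3: incubate 48 h. Step 4: record percent growth.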 Unmarked numbers belong to inactive results. Calls of active or inactive are those of the source. Rule for the calls: active = growth percent below 10; inactive = the rest.
System: HL-60(TB) leukemia
Assay: NCI-60 one-dose screen, 48 h (100 = growth as untreated, 0 = no growth, -100 = all killed)
Details: 10 µM unless noted

Row | SMILES | growth
1 | O=C1C(Nc2ccc(Cl)cc2)=C(I)C(=O)c2ncccc21 | -45.8% (active)
2 | Cc1cc2cn3c4cccnc4[nH]c(=O)c3c2cc1C | -32.6% (active)
3 | Brc1ccc([I+]c2ccc(Br)cc2)cc1 | -25.6% (active)
4 | Cc1ccc(Nc2ccc(O)c3c2C(=O)c2c(O)ccc(Nc4ccc(C)cc4)c2C3=O)cc1 | 108%
5 | N#CC1=C(N2CCOCC2)NC2c3ccccc3Sc3ccccc3N2C1=N (stereo not given) | 89.8%
6 | COc1ccc2c(c1)C=C1CSCC3=Cc4cc(OC)ccc4OC13O2 | -5.12% (active)
7 | COc1ccc(NC(=O)CSc2nc(-c3ccc(OC)c(OC)c3)cc(-c3cc(OC)c(OC)c(OC)c3)n2)cc1 | 115%
8 | Cc1cc(NN=C(c2ccc(O)cc2)c2ccc(O)cc2)c([N+](=O)[O-])cc1[N+](=O)[O-] | 66.9%
9 | N#Cc1c(-c2ccc(F)cc2)c(C#N)c2c(C#N)c(N)nn2c1N | 99.7%
10 | CNC(=O)c1cc(Oc2ccc3nc(NC(=O)Nc4ccc(Cl)c(Cl)c4)sc3c2)ccn1 | 78.8%
11 | COc1cc(N)c2ncccc2c1Cl | 85.6%
12 | CCC(C)/C(=C\C#N)NCCCN/C(=C/C#N)C(C)CC (stereo not given) | 64.6%
13 | COc1ccc(C(=O)Nn2c(NCC(=O)N3c4ccccc4Sc4ccccc43)nnc2-c2ccc(O)cc2)cc1 | 94.3%
14 | COc1ccc(OC)c(C(=O)c2oc3ccc(Br)cc3c2N)c1 | -10.2% (active)
15 | O=[N+]([O-])c1ccccc1Nc1ccc2ccccc2c1 | 93.5%
16 | CCOC(=O)c1c(Cl)c2c(n1Cc1ccc(OC)cc1)-c1oncc1CCC2 | 78.9%
17 | CSc1nn(-c2ccccc2)c2ncnc(Oc3ccccc3)c12 | 109%
18 | CN(C)c1ccc2c(c1)OC(N)=C(C#N)C2c1ccc2c(c1)CCCN2C (stereo not given) | 5.46% (active)
19 | COc1cc(OC)c(C(=O)C(CN(C)C)CN(C)C)cc1OC | -63.5% (active)
20 | Cc1ccc(/C=C2/C(=O)N(C)c3ccc(S(=O)(=O)Nc4ccc(C(C)(C)C)cc4)cc32)s1 | 97%

Row | SMILES | growth
21 | COC(=O)c1c2c(c(C)[n+]([O-])c1C)C(=O)C=C(NCc1cccc(OC)c1)C2=O | -37.3% (active)
22 | COc1cc2c(cc1O)CCN1C[C@@H](CC(C)C)[C@@H](O)C[C@@H]21 | 73.7%
23 | C#Cc1cccc(Oc2ccc(NC(=O)CCl)cc2)c1 | 0.122% [8.25 µM] (active)
24 | O=C(Nc1cccc(Cl)c1)c1cc(N=Nc2ccc([N+](=O)[O-])cc2Cl)ccc1O | 38.2%
25 | COc1cccc(CNc2c3ccccc3nc3ccccc23)c1 | 40.9%
26 | COc1cc(-c2csc(NC(=O)Nc3cc(Cl)cc(Cl)c3)n2)cc(OC)c1OC | 34.9%
27 | Clc1ccc(-c2nc(NCCc3ccccc3)nc3c(NCCc4ccccc4)cnn23)cc1 | 88.8%
28 | CSc1ccc(-c2n[nH]nc2-c2cc3ccccc3s2)cc1 | 38%
29 | C1=C\CCCCN2CC[C@H]3[C@H](CCCC/C=C\CCCN4C[C@@H](CCCCC/1)C[C@@H]3C4)C2 | -35.5% (active)
30 | CCC(=O)Oc1cc(Cl)c(Cl)cc1Cl | 106%
31 | COc1ccc(CC2c3cc(OC)c(OC)cc3CC[N+]2(C)CCC(=O)OCCCCCOC(=O)CC[N+]2(C)CCc3cc(OC)c(OC)cc3C2Cc2ccc(OC)c(OC)c2)cc1OC (stereo not given) | 82.9%
32 | Cc1ccc(-c2c(-c3ccccc3)c(=O)oc3ccc(C)cc23)cc1 | 87%
33 | C=C1C(=O)O[C@H]2[C@H]1CC/C(Cn1cc(-c3cc(C(F)(F)F)cc(C(F)(F)F)c3)nn1)=C\CC[C@@]1(C)O[C@@H]21 | -49.1% (active)
34 | ClC1=C(Br)C(Br)(Br)C(=C(Br)Br)C1(Br)Br | 29.8%
35 | CN1CCN(c2nc(-c3csc(-c4cccs4)n3)cc3ccccc23)CC1 | 34.4%
36 | c1ccc(C2=Nc3ccccc3SC2)cc1 | 107%
37 | O=C(O)c1cccnc1Br | 110%
38 | S=c1[nH]nc(Cn2c3ccccc3c3ccncc32)o1 | 87.6%
39 | COC(=O)c1ccc(Cn2cnc3c(N)ncnc32)cc1 | 67.6%
40 | CCOC(=O)CSSCC(=O)OCC | 108%
